Assay outcomes (PubChem)
TDP-43 yeast inh – inhibitors of TDP-43 toxicity in yeast; TDP-43 expressing yeast growth rescue, BacTiter-Glo, 24 h; Potency, µM (highest dose often 46.1 µM), for inactives: top-dose growth rescue (activation), usual class: activators; actives 1.8% (n = 410,000); AID 652104; further: % of control where 0% means no effect; nearly all actives have a fitted effect of over 50% in size
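Luminescence from BacTiter-Glo reports growth of TDP-43-expressing yeast after 24 hr at 30 deg C with compound. Cells were raffinose-pregrown to mid-log, then seeded in galactose medium at OD600=0.02.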
aSyn rescue – rescues yeast growth from alpha-synuclein toxicity. Yeast expressing alpha-synuclein, growth rescue, BacTiter-Glo, 24 h. Potency, µM (top dose mostly 46.1 µM), without a hit: at the highest dose growth rescue (activation), usual class: activators. actives 0.14% (n = 370,000). AID 652106; further: % of control where 0% means no effect; nearly all actives have a fitted effect of over 65% in size
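Galactose-induced alpha-syn yeast (OD600=0.02, raffinose-pregrown) + pinned cpd, 24 hr, 30 deg C; growth by BacTiter-Glo luminescence. Growth restoration scores as activation.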
FUS suppressor – rescues growth of FUS-expressing yeast. S. cerevisiae FUS-expressing, growth rescue, OD600, 24 h. Potency, µM (titrated, usually from 76.6 µM), most hits filed as activators. actives 0.24% (n = 390,000). AID 1347120;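 further: plate controls were DMSO vehicle for no effect and reference control for full effect; nearly all actives have a fitted effect of over 55% in size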
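Restored growth of FUS-toxic S. cerevisiae, read as 600 nm absorbance after 24 h at 30C in galactose medium (starting OD 0.005). Controls CP55940 and DMSO.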
Abeta rescue – A-beta toxicity reversal in yeast; yeast expressing A-beta42, growth rescue, OD600, 48 h; response scale: 0% DMSO, 100% iron-clioquinol control; Potency, µM (top dose mostly 46.1 µM), actives largely listed as activators; actives 0.063% (n = 410,000); AID 1347071; further: nearly all actives have a fitted effect of over 55% in size
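Yeast growth medium received pinned compounds, then yeast cells expressing toxic A-beta were added; plates incubated at 30 C for 48 hr. Growth read as absorbance at 600 nm, normalized to DMSO and equimolar FeCl3 plus clioquinol controls.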
An asterisk follows results filed as active; i = inactive; ? = inconclusive; · = not tested or not shown. This is a sample that favours compounds with a hit; in the whole collection about 2.1% have one here. The call rests on the fitted dose curve; in most records, active means well fitted curve in the direction sought with a large enough effect; inconclusive means small, poorly fitted or top-dose-only effect, or another doubt; inactive means no such curve, though single readings can be large; an effect the other way counts as inactive or inconclusive. Potency means the concentration at half of the fitted maximal effect.

SMILES	TDP-43 yeast inh	aSyn rescue	FUS suppressor	Abeta rescue
COc1ccc(NC(=O)CCCC(=O)c2ccccc2)cc1OC	-2%	-2%	i	i
COc1cccc(-c2cc(C(=O)N3CCN(c4ncccn4)CC3)c3ccccc3n2)c1	18µM*	4%	·	i
C=CCn1c(SCC(=O)NCc2ccco2)nnc1-c1cccc(N(C)C)c1	·	-2%	·	·
Cc1ccccc1Nc1ccc([N+](=O)[O-])cn1	?	-14%	i	i
c1ccc(-c2cccc(CNc3nc(-c4ccccn4)nnc3-c3ccccc3)c2)cc1	·	·	32µM*	·
Cc1cccc(N2CCN(C(=O)c3cccc(N4CCCC4=O)c3)CC2)c1C	13µM*	5%	i	i
CCOC(=O)COc1cc2c(C(=O)OCC)c(C)oc2cc1Br	22%	3%	i	i
c1coc(CN(Cc2ccco2)c2ncnc3c2oc2ccccc23)c1	20µM*	1%	?	i
COc1cccc(/C=C/C(=O)c2cccc([N+](=O)[O-])c2)c1OC	11µM*	-1%	i	i
CCCOC(=O)c1cccc(Nc2nc(-c3cccnc3)nc3ccccc23)c1	22µM*	10%	i	i
Cc1ccc(Nc2cc(C)nc(-c3ccccc3O)n2)cc1	?	-13%	i	i
Cc1ccc(S(=O)(=O)N2c3ccc(F)cc3C[C@H]2CSc2ccccc2)cc1	·	·	i	·
Cc1cc(=O)[nH]c(N2CCCNCC2)n1	0%	-4%	i	i
Cc1ccc(-c2nnc(SCC(=O)NN=Cc3c[nH]c4ccccc34)n2-c2ccccc2)cc1	·	·	i	·
